This is a sample that favours compounds with a hit; in the whole collection about 12% have one here.
G9a inh: qHTS Assay for Inhibitors of Histone Lysine Methyltransferase G9a | Potency, µM (series often up to 102 µM), inactives show at the top dose activity, negative = inhibition, actives largely listed as inhibitors | G9a H3K9 monomethylation, AlphaScreen, 2 h | 350,000 compounds, 8.8% hits | AID 504332, 2011 | Histone-lysine N-methyltransferase EHMT2 (Homo sapiens), Q96KQ7; also: % is scaled to controls: 0 for no effect and ±100 for the full control effect; nearly all actives have a fitted effect of over 75% in size
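Signal arises when biotinylated H3K9 peptide, once monomethylated, bridges streptavidin donor and antibody-captured acceptor beads. Enzyme at 20 nM was preincubated 15 min with test compounds; peptide 500 nM and SAM 20 uM then reacted for 2 h.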
PLK1 PBD block: qHTS for Inhibitors of PLK1-PDB (polo-like kinase 1 - polo-box domain): Primary Screen | Plk1 PBD binding of FITC phosphopeptide, fluorescence polarization | Potency, µM, without a hit: max response, negative = inhibition, most hits filed as inhibitors | 360,000 compounds, 2.8% hits | AID 720504, 2013; also: series mostly up to about 57 µM; % is scaled to controls: 0 for no effect and ±100 for the full control effect; nearly all actives have a fitted effect of over 65% in size
Sfp PPTase inh: qHTS Assay for Inhibitors of Bacillus subtilis Sfp phosphopantetheinyl transferase (PPTase) | 4'-phosphopantetheinyl transferase ffp (Bacillus subtilis), Q9F4F7 | Biochemical Sfp PPTase activity, qHTS | Potency, µM, inactives show largest response in the series, negative = inhibition, usual class: inhibitors | 310,000 compounds, 3.5% hits | AID 1490, 2009;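 also: the enzyme is Sfp with the accession as filed and its product quenches rhodamine fluorescence; 0% = enzyme reaction without inhibitor and -100% = no enzyme wells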
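Sfp 15 nM + cpd, 15 min RT; start w/ rhodamine-CoA 5 uM, BHQ-2-YbbR 12.5 uM (final); 50 mM Hepes pH 7.6, 10 mM MgCl2, 0.01% NP-40, 0.01% BSA; read 525/598 nm at 0 and 30 min.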
JMJD2A Tudor: qHTS Assay for Inhibitors of JMJD2A-Tudor Domain; AID 504339, 2011; 390,000 compounds, 4.4% hits; Potency, µM (top dose mostly 114 µM), without a hit: top-dose activity change, negative = inhibition, actives largely listed as inhibitors; Lysine-specific demethylase 4A (Homo sapiens), O75164; AlphaScreen JMJD2A-Tudor / H3K4me3 peptide binding; also: % is scaled to controls: 0 for no effect and ±100 for the full control effect; nearly all actives have a fitted effect of over 50% in size
BAZ2B inh: qHTS Assay for Inhibitors of BAZ2B. Bromodomain adjacent to zinc finger domain protein 2B (Homo sapiens), Q9UIF8. AlphaScreen BAZ2B-H3K14Ac peptide displacement. Potency, µM (doses to about 114 µM), for inactives: at the top dose activity change, negative = inhibition, actives largely listed as inhibitors. 360,000 compounds, 4.4% hits. AID 504333, 2011; also: % is scaled to controls: 0 for no effect and ±100 for the full control effect; nearly all actives have a fitted effect of over 60% in size
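AlphaScreen displacement: compounds (up to 110uM) incubated 30 min at room temperature with a preformed 50 nM BAZ2B/50 nM biotinylated H3K14Ac peptide complex in PBS pH 7.4 with Tween-20. Donor and acceptor beads at 10 ug/mL final added, 20 min light-protected before reading.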
HP1b chromo inh: HTS for Inhibitors of HP1-beta Chromodomain Interactions with Methylated Histone Tails | Potency, µM (series often up to 114 µM), for the others: top-dose activity change, negative = inhibition, usual class: inhibitors | 390,000 compounds, 0.56% hits | AlphaScreen HP1-beta / biotin-H3K9me3 peptide binding | Chromobox protein homolog 1 (Homo sapiens), P83916; also: nearly all actives have a fitted effect of over 70% in size
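Compound inhibition of the preformed complex between 50 nM HP1-beta and 50 nM biotinylated H3K9me3 peptide was read by AlphaScreen. Buffer was PBS pH 7.4 with 0.01% Tween-20. Incubations ran 30 min at room temperature, with 10 ug/mL donor/acceptor beads.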
* hit, by the source's call; [ ] = dose if it differs, or a comment. Calls follow the shape of the dose curve; as a rule, active = well fitted curve in the direction sought with a large enough effect; inconclusive = small, poorly fitted or top-dose-only effect, or another doubt; inactive = no such curve, though single readings can be large; an effect the other way counts as inactive or inconclusive. Potency is read from the fitted curve at half-maximal effect.

For O=C(CSc1nn(-c2ccccc2)c(=S)s1)Nc1ncccn1 the results were G9a inh -21%, PLK1 PBD block -5%, Sfp PPTase inh -2%, JMJD2A Tudor -13%, BAZ2B inh -24% and HP1b chromo inh 24%.
For O=C(CC1CC2CCC1C2)Nc1nc(-c2ccccn2)cs1 (stereo unspecified) the results were G9a inh 20µM*, PLK1 PBD block inconclusive, Sfp PPTase inh 35µM*, JMJD2A Tudor -23%, BAZ2B inh 45µM* and HP1b chromo inh 8%.
For COc1cccc(NC2c3ccccc3C(=O)N2Cc2ccco2)c1 (stereo unspecified) the results were G9a inh 50µM*, PLK1 PBD block -11%, Sfp PPTase inh inconclusive, JMJD2A Tudor inconclusive, BAZ2B inh -36% and HP1b chromo inh 9%.
For CSc1ccc(CCNc2ncnc3onc(-c4ccc(Cl)cc4)c23)cc1 the results were G9a inh 2%[59 µM], JMJD2A Tudor -12%, BAZ2B inh 16%[57.1 µM] and HP1b chromo inh 35%.
O=C(c1ccc2c(=O)n(Cc3ccccc3)c(=S)[nH]c2c1)N1CCOCC1 was read as G9a inh inconclusive, PLK1 PBD block 1%, Sfp PPTase inh -6%, JMJD2A Tudor -4%, BAZ2B inh -2% and HP1b chromo inh 35%.
CCN(CC)c1ccc(C(=O)OCC(=O)N2CCN(c3ccccc3)CC2)cc1 was read as G9a inh -40%, PLK1 PBD block -2%, Sfp PPTase inh 9%, JMJD2A Tudor 4.5µM*, BAZ2B inh -37% and HP1b chromo inh 12%.
Screening O=C(CN1CCCC1)N/N=C/c1c(O)ccc2ccccc12 returned G9a inh 8%, PLK1 PBD block 5%, Sfp PPTase inh 2%, JMJD2A Tudor 79µM*, BAZ2B inh 28µM* and HP1b chromo inh 50%.
For CCN(CCNC(=O)C1CCCN(Cc2nc(-c3ccc(OC)cc3)oc2C)C1)c1ccccc1 (stereo unspecified) the results were G9a inh -32%[12.7 µM], PLK1 PBD block -1%, Sfp PPTase inh inconclusive, JMJD2A Tudor 32µM*, BAZ2B inh 11µM* and HP1b chromo inh -42%.
O=C(O)c1ccc(/C=N/NC(=O)C2CC2(c2ccccc2)c2ccccc2)cc1 (stereo unspecified) was read as G9a inh 1%, Sfp PPTase inh 11% and BAZ2B inh -25%.
`CCOc1ccc(CCN2C(=O)C(=O)N([C@@H](Cc3ccc(O)cc3)CN3CCC[C@@H]3CN3C(=O)C(=O)NC[C@@H]3Cc3ccccc3)C[C@@H]2Cc2ccccc2)cc1` gave PLK1 PBD block -4%, JMJD2A Tudor -27% and HP1b chromo inh 4%.
Screening CCCc1nn2c(=O)cc(COC(=O)c3cccc(NC(=O)COc4ccccc4C)c3)nc2s1 returned G9a inh -1%[12.7 µM], JMJD2A Tudor -6%, BAZ2B inh -22% and HP1b chromo inh 18%.
CC1(C)C2CC[C@]1(C)[C@@H](O)C2 was read as G9a inh 3%[12.7 µM] and Sfp PPTase inh 13%.
Cc1cc(C(=O)NN=C2CCCCCC2)c(C)o1 was read as G9a inh 23%[12.7 µM], PLK1 PBD block -15%, Sfp PPTase inh 5%, JMJD2A Tudor -27%, BAZ2B inh -22% and HP1b chromo inh 49%.
Screening Cc1ccc(S(=O)(=O)c2nc(-c3ccco3)oc2SCc2ccc(F)cc2)cc1 returned G9a inh inconclusive, JMJD2A Tudor -9%, BAZ2B inh -13% and HP1b chromo inh 18%.
For C/C(=N\NC(=O)CCCNc1ccc(C)cc1)c1ccccn1 the results were G9a inh 16µM*, PLK1 PBD block -3%, Sfp PPTase inh -4%, JMJD2A Tudor inconclusive, BAZ2B inh 56µM* and HP1b chromo inh 7%.
Screening C#CCOCCOCCOCCNc1nc(N2CCN(C(=O)[C@H](CCCN=C(N)N)n3cc(C(N)[C@@H](C)CC)nn3)CC2)nc(N2CCN(C(=O)[C@H](CCCCN)n3cc([C@@H](N)[C@H](C)CC)nn3)CC2)n1 (stereo partly specified) returned PLK1 PBD block -3%, JMJD2A Tudor -30% and HP1b chromo inh 35%.
For CC(=O)NC(CC(=O)NCCN1C(=O)S/C(=C\c2ccccc2)C1=O)c1ccccc1 (stereo unspecified) the results were G9a inh 56µM*, PLK1 PBD block -8%, Sfp PPTase inh -23%, JMJD2A Tudor -16%, BAZ2B inh -3% and HP1b chromo inh 21%.
`O=C(O)CNS(=O)(=O)c1ccc2c(c1)C(=O)c1cc(S(=O)(=O)NCC(=O)O)ccc1-2` gave G9a inh 45µM*, PLK1 PBD block -9%, Sfp PPTase inh -10%, JMJD2A Tudor -14%, BAZ2B inh -2% and HP1b chromo inh 19%.
For CNC(=S)N/N=C(\C)c1ccc2c(c1)OCO2 the results were G9a inh inconclusive, PLK1 PBD block -10%, Sfp PPTase inh 79µM*, JMJD2A Tudor -33%, BAZ2B inh inconclusive and HP1b chromo inh 10%.
Screening O=C(CC1Nc2ccccc2NC1=O)NCCCN1CCCCCC1 (stereo unspecified) returned G9a inh -15%[59 µM], PLK1 PBD block -8%, Sfp PPTase inh 2%, JMJD2A Tudor 32µM*, BAZ2B inh -29% and HP1b chromo inh 14%.
`CC(=O)C1=C(C)NC2=C(C(=O)c3ccccc32)C1c1ccccc1` (stereo unspecified) gave G9a inh inconclusive, PLK1 PBD block -3%, Sfp PPTase inh 3%, JMJD2A Tudor inconclusive, BAZ2B inh inconclusive and HP1b chromo inh inconclusive.
O=C1c2ccccc2C(=O)c2cc(N3CCCCC3)ccc21 was read as PLK1 PBD block 1%, JMJD2A Tudor 13µM* and HP1b chromo inh inconclusive.
`COc1ccc(C2C(C#N)=C(N)SC(N)=C2C#N)cc1OC` gave G9a inh inconclusive, PLK1 PBD block -22%, Sfp PPTase inh inconclusive, JMJD2A Tudor 56µM*, BAZ2B inh -11% and HP1b chromo inh 6%.
`COc1cc(C2C(=O)N(C3CCCCC3)CC(=O)N2C2CCCCC2)ccc1OC(C)C` (stereo unspecified) gave G9a inh -2%[59 µM], JMJD2A Tudor -17%, BAZ2B inh 4% and HP1b chromo inh -9%.

High-throughput results deposited in PubChem BioAssay by National Center for Advancing Translational Sciences (NCATS).
